PMC13494018

B1: design_611_394c5ea9-a0d3-47c4-9d48-89ba6a28fdd0_264_dldesign_0_cycle1_af2pred (protein)
chain: AADEAAKKAIKQLKASVEAAARNARALAGSPDAPRAVKALKELAKVAAEGALGIAKATKDPEVAKEAKKAAEEIKKIAEETAKEIEA
B2: design_610_f34cc193-997c-4684-af32-2a8002718429_921_dldesign_0_cycle1_af2pred (protein)
chain: AEAVAVAAMLGLLRNAADHPESAEKLAEIARDMALATGVPAEKVKEVFEEGARYAREKGNEEAAKIIEEKGEEAVKAAKAA
B3: design_610_f34cc193-997c-4684-af32-2a8002718429_2230_dldesign_0_cycle1_af2pred (protein)
chain: SADQAEKQKLLAKFNEVSGEALELMEELTKAGDYETVQQVSRLLGQANGLAVAATDAATAKAALKVAEEALKLAKEALKKA
B4: design_610_f34cc193-997c-4684-af32-2a8002718429_954_dldesign_0_cycle1_af2pred (protein)
chain: MEEAKEKAEEAKKEAKEAIEKLRKVAEKAKAHPDGAEIQRRVDIAVAAVKGLLKNAEASPNPEDSLKIYEVAKELAEAERERVEAILK
B5: design_611_394c5ea9-a0d3-47c4-9d48-89ba6a28fdd0_577_dldesign_0_cycle1_af2pred (protein)
chain: VAAQLAAAQAKVDDVTAKVAEAKAAAKADPAEGVKIANATIGAAIDAMKAAKTYPPEVAAAAIAALSAQLAEASKIAISAQAKLDA
B6: design_610_f34cc193-997c-4684-af32-2a8002718429_1271_dldesign_0_cycle1_af2pred (protein)
chain: SGRVRQAQRLVEMAEELVETGEKEEAEKGKQLADAARALAEEALRRGDDPEAAKEVLERAKEVEKRAEEAIKA
B7: design_610_f34cc193-997c-4684-af32-2a8002718429_1816_dldesign_0_cycle1_af2pred (protein)
chain: AEAEALAAQARAHAHKALQEVSLGGDQAEADAHLAKAEEYAAQAKALDPEIGAQTQKIIDQYKALMAQAR
B8: design_610_f34cc193-997c-4684-af32-2a8002718429_824_dldesign_0_cycle1_af2pred (protein)
chain: DALVAEARRLLQEAARLLGTGSAAYIAGDKAAAVAAFKEAIGLAKKALELAKAAGDEALAASAQGLIELAEGLLAAAEA
B9: design_610_f34cc193-997c-4684-af32-2a8002718429_1084_dldesign_0_cycle1_af2pred (protein)
chain: SAAQQAKQKALELFEQAAKLAAKYDPKAAEKFNKAKEALQAGDLGGALKYATEGVNILAKNASQEAADEVRAIATQGLISYAQAQILA
B10: design_610_f34cc193-997c-4684-af32-2a8002718429_2276_dldesign_0_cycle1_af2pred (protein)
chain: AAAAAAAAAEAAARAARAKEVGQKTLDAVAARAKELGARSPALGEAEQLRLKSTAAVLAGDEAAAKAYAAQAGAILAAA
B11: design_610_f34cc193-997c-4684-af32-2a8002718429_2308_dldesign_0_cycle1_af2pred (protein)
chain: AAAAEAAAARLAAAKAALAAAQAKGAELAAQSPGAGIGYVWAAAVRLGETLGPEAAALAAQARAAAAAQNRALLAQSAA
B12: design_610_f34cc193-997c-4684-af32-2a8002718429_489_dldesign_0_cycle1_af2pred (protein)
chain: EKEKKIKELLEKGLEKMKKAAELTGDPGMQTYLKMAENNVKTNSPKDAAKINAELAKIAAGHAASLDPEAAKLVEEAYKLFKEAAKL
B13: design_610_f34cc193-997c-4684-af32-2a8002718429_1694_dldesign_0_cycle1_af2pred (protein)
chain: AAAAAELALRSAEALLRSARENAAAGTISPEGLRGAAEVIKDLARYAGELGGPEAAARAEELIAEADAVVA
B14: design_610_f34cc193-997c-4684-af32-2a8002718429_136_dldesign_0_cycle1_af2pred (protein)
chain: SLNGTAGAGIVELLKALAEAQKWKALDPEFFGAAAKEIAAETAAAAQAAVAGDYEAAIAEVKAGKAVAEKAKKHAAEIA
B15: design_610_f34cc193-997c-4684-af32-2a8002718429_328_dldesign_0_cycle1_af2pred (protein)
chain: MEAAKAAVEAARAEADALLAAAEASPDPGEATALAVDALRTVSAARREIEATYGPEAGALADAVLAEVRARVAALNRRLIA
B16: design_611_394c5ea9-a0d3-47c4-9d48-89ba6a28fdd0_579_dldesign_0_cycle1_af2pred (protein)
chain: DAAAQSKALQAQVAQAQALVEQARAAAADPARARALALQAFRQAQAVNRQAIALGDTATAAAAGEVMVAAARVLAA
B17: design_610_f34cc193-997c-4684-af32-2a8002718429_1550_dldesign_0_cycle1_af2pred (protein)
chain: SAAIQEQTAKDWAAVLEAAAARSTEAGIRLARAVAEVFRDDPELAEATAAALTNAEVAAALRAALEEARAAAA
B18: design_611_394c5ea9-a0d3-47c4-9d48-89ba6a28fdd0_317_dldesign_0_cycle1_af2pred (protein)
chain: AEAIQKANDALQEALDYLKEMSEIAKTEKLQEAVKQIQEKVGKAAQYAIDAVKNPEKAAEYAKKAKEEAEKAKEIYEKAKKES
B19: design_610_f34cc193-997c-4684-af32-2a8002718429_743_dldesign_0_cycle1_af2pred (protein)
chain: EEEEKKKKAKEYVEKAKKLAEQAAKSTVEQAHQYLGQAVELAAKVHELGVLPEEANKVLAQASANALALA
B20: design_610_f34cc193-997c-4684-af32-2a8002718429_1156_dldesign_0_cycle1_af2pred (protein)
chain: NPLVKQAEKNYKKAKEMAELGLASTDPLAIRSYAAFGDSLYNNAAELLKKAGKEEEAKKVEAEGEEKKAALLAKAKAAA
B21: design_610_f34cc193-997c-4684-af32-2a8002718429_742_dldesign_0_cycle1_af2pred (protein)
chain: MERAEKLIEKVKEIASLPKSKEEEQEELALKVAEEAAKLTPEEQQKVIQAMLEYAEKSGSTALLRGANRIFAA
B22: design_610_f34cc193-997c-4684-af32-2a8002718429_1837_dldesign_0_cycle1_af2pred (protein)
chain: NQVAAIAAANQALGERAYAEGLALYAADPEANREAARAAFVRAYAYFNAAAGAAIVLGDAAAAAAAQAKAEEAKAHAEALKA
B23: design_610_f34cc193-997c-4684-af32-2a8002718429_285_dldesign_0_cycle1_af2pred (protein)
chain: LAAEVAAAEAAAAAAAAAAKALGATATAAALRAMAEDAARSTPEEAAAARDFAEAMLTVLTARLAAAKAAAA
B24: design_610_f34cc193-997c-4684-af32-2a8002718429_291_dldesign_0_cycle1_af2pred (protein)
chain: AEERAKELAEELKELLAKAVADPSKAGEYLGRALELLAELQALAAEHPEVAPYAEEAHRALGAGNKALLAAIAA
B25: design_610_f34cc193-997c-4684-af32-2a8002718429_938_dldesign_0_cycle1_af2pred (protein)
chain: SPQAELDAFLGETLETSREISAILEKNRDKVPEEVRNKISDLLNKALSYASKAALGVDPEGAAKAKKYLEEAKKLTEEAVKLA
B26: design_610_f34cc193-997c-4684-af32-2a8002718429_692_dldesign_0_cycle1_af2pred (protein)
chain: SAARAAAAAAVHAKVYAVLEKQAEEALKKAAEVAKKLGDEKFYKEAKKEAEEAKKLAKESPGEGLKAITELKQKVKEAAKKAEA
B27: design_610_f34cc193-997c-4684-af32-2a8002718429_1045_dldesign_0_cycle1_af2pred (protein)
chain: MTPGELGELALEALRLAAEAARLAAEDPRFAPAAAAFRAAFIEIARGGDPEEALRLYEEGLRLYEAALAAWRAA
B28: design_610_f34cc193-997c-4684-af32-2a8002718429_661_dldesign_0_cycle1_af2pred (protein)
chain: AKAQAEAQLAQGQKLLEQAKKNLASGKNAVAALSNARGAYVLFQGAAYIAAKTDPELAKKAKEAAKQAEELAKQAQAAIAAA
B29: design_610_f34cc193-997c-4684-af32-2a8002718429_2398_dldesign_0_cycle1_af2pred (protein)
chain: AAAEIARRTVEAGVRQAFAASPEEAERLAENLAKIVEGLAGPEVGERVREIVREGLRLAEKFPEYREEIAEETAERAAELVYEALS
B30: design_610_f34cc193-997c-4684-af32-2a8002718429_895_dldesign_0_cycle1_af2pred (protein)
chain: SSAEALARRTAEAMVRLAERRIREAAEEGLEKARETAEKWARFAEEALPPEVGAETAKRIREAAERIVRRKEEE
B31: design_610_f34cc193-997c-4684-af32-2a8002718429_532_dldesign_0_cycle1_af2pred (protein)
chain: MPQAEQAAQAAAKSGESLMKLAESIWSSTPEYRKAHKESILGALEVARDLYEYAAKQGGEEYKKKAEEAKAKYKEVKETL
B32: design_610_f34cc193-997c-4684-af32-2a8002718429_868_dldesign_0_cycle1_af2pred (protein)
chain: DALAKAQKQAKATAEEAKKKAEEAKAAGNSAAAQMYENGAKVAEEGAKGDLKTVKAAIERGKTLIKAGDAIAAA
B33: design_610_f34cc193-997c-4684-af32-2a8002718429_1476_dldesign_0_cycle1_af2pred (protein)
chain: ARAAAIAEEAVRFANAASARALAAAVKTTPEANAQITALVVQLLEEADRARKATDPAEAEAHFEAARALAAEAEAIAAAALA
B34: design_611_394c5ea9-a0d3-47c4-9d48-89ba6a28fdd0_498_dldesign_0_cycle1_af2pred (protein)
chain: AAAATLAQVKELIAQAKADPANAAALLSQAIRLAVTTAIAAAAAGDTAAAVALSQAAIEAMKALDEVSKAA
B35: design_611_394c5ea9-a0d3-47c4-9d48-89ba6a28fdd0_592_dldesign_0_cycle1_af2pred (protein)
chain: DALKLIEAAAKLAKKIGLEEAAKLAEEAAKLLATGDPEAAGQGVLLLSKAYALAAADPKAAEAAALLRAALAAAAKEAIALARAAR
B36: design_610_f34cc193-997c-4684-af32-2a8002718429_2117_dldesign_0_cycle1_af2pred (protein)
chain: AAAAETASKAGEATIEALKAGAEAARLAEELGLDPAPYHQKAAQAIAALQAGEGSLETVTALKEELEKAAKELKEKV
B37: design_610_f34cc193-997c-4684-af32-2a8002718429_1172_dldesign_0_cycle1_af2pred (protein)
chain: LTEEEAKKLLADAKQLLELAEAALADPRFARTAITAADQAAALAKEAAKHPKVAAEAKALAARAEEVRKAAEEAAA
B38: design_610_f34cc193-997c-4684-af32-2a8002718429_1191_dldesign_0_cycle1_af2pred (protein)
chain: AEATGQAYADILVQSARSLAAAGASPEDVVQAMDSIAQAAIDELGEEGKKYAAKGAEKAAEEVKKLNPEAAKAVAKRAEELKKQA

target: CD276, Q5ZPR3
Sequence (Q5ZPR3 whole entry): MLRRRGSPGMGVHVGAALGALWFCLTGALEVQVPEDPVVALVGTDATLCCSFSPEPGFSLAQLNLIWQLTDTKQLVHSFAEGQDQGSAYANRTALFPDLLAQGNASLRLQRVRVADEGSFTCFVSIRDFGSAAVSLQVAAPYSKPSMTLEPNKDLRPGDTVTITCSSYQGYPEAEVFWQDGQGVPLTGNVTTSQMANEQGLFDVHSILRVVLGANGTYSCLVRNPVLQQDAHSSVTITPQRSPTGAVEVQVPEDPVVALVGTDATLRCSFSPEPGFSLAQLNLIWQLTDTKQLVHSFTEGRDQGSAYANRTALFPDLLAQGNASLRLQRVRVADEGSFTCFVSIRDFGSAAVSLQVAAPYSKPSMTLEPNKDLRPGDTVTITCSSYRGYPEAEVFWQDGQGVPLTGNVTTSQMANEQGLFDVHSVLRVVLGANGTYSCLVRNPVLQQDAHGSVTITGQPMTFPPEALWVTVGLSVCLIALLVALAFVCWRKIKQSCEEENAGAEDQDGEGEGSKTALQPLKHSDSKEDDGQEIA

Binding in a display sort, inactive:
B1 not found
B2 not found
B3 not found
B4 not found
B5 not found
B6 not found
B7 not found
B8 not found
B9 not found
B10 not found
B11 not found
B12 not found
B13 not found
B14 not found
B15 not found
B16 not found
B17 not found
B18 not found
B19 not found
B20 not found
B21 not found
B22 not found
B23 not found
B24 not found
B25 not found
B26 not found
B27 not found
B28 not found
B29 not found
B30 not found
B31 not found
B32 not found
B33 not found
B34 not found
B35 not found
B36 not found
B37 not found
B38 not found
